Measured values: PubChem BioAssay (EPA / NIEHS)
Results filed as inconclusive are left out. Activity calls are given as the source filed them. How the source made its calls: active means hit-call score of the fitted dose curve at least 0.9, where 1 is the maximum; inconclusive means response in the unintended direction; inactive means score below 0.9.

Target: human RAR-related Orphan Receptor gamma (RORg), RORC (gene 6097) (UniProt P51449)
Assay: ATG_RORg_TRANS: Attagene TRANS-FACTORIAL HepG2 Assay for human RAR-related Orphan Receptor gamma (RORg) (AID 2283011)
Description: ATG_TRANS is a cell-based, multiplexed-readout assay that uses HepG2, a human liver cell line, with measurements taken at 24 hours after chemical dosing in a 24-well plate.ATG_RORg_TRANS is one of 30 assay component(s) measured or calculated from the ATG_TRANS assay. It is designed to make measurements of mRNA induction, a form of inducible reporter, as detected with fluorescence intensity signals by Reverse transcription polymerase chain reaction (RT-PCR) and Capillary electrophoresis technology.Data from the assay component ATG_RORg_TRANS was analyzed into 1 assay endpoint. This assay endpoint, ATG_RORg_TRANS, was analyzed in the positive analysis fitting direction relative to DMSO as the negative control and baseline of activity. Using a type of inducible reporter, measures of mRNA for gain-of-signal activity can be used to understand the reporter gene at the transcription factor-level as they relate to the gene RORC. Furthermore, this assay endpoint can be referred to as a primary readout, because this assay has produced multiple assay endpoints where this one serves a reporter gene function. To generalize the intended target to other relatable targets, this assay endpoint is annotated to the nuclear receptor intended target family, where the subfamily is orphan.
Human liver HepG2 cells are transiently transfected with multiple reporter transcription units (MRTUs) in 6-well plates using FuGene 6 reagent (Roche; 3 ml FuGene/1 mg DNA). The MRTU constructs are regulated by a cis-regulating element (promoter). […] A major difference between the CIS and TRANS system is that in CIS activities of endogenous TFs are measured, whereas the TRANS assay evaluates changes in activities of exogenous, chimeric NR-Gal4 proteins. […] At the end of 24 hour incubation, total RNA was isolated using TriZol reagent (Invitrogen). The isolated RNA is then reverse-transcribed using oligo(dT) primer and Mo-MLV reverse transcriptase (Invitrogen) with DNAse I (Ambion) treatment for 30 min. The one-tenth of the produced cDNA was amplified by PCR using Taq DNA polymerase (Invitrogen) and two reporter sequence-specific primers. The PCR products were fluorescently labeled by primer extension with 6-arboxyfluorescein (6-FAM) 5'-labeled reporter sequence-specific primer (2 min at 95 C, 20 s at 68 C and 10 min at 72 C) and these products were digested with 5U of HpaI (New England Biolabs) for 2h at 37 C. The fragments were purified using Qiaquick PCR columns (Qiagen), analyzed on an ABI 3130xL genetic analyzer (Applied Biosystems) with peak positions identified by using a set of X-rhodamine (ROX)-labeled MapMarker1000 molecular weight standards (BioVentures). The raw capillary electrophoresis data was processed using Attagraph software (Attagene).

Sequence of human RAR-related Orphan Receptor gamma (RORg), RORC (gene 6097) (P51449 whole entry, looked up): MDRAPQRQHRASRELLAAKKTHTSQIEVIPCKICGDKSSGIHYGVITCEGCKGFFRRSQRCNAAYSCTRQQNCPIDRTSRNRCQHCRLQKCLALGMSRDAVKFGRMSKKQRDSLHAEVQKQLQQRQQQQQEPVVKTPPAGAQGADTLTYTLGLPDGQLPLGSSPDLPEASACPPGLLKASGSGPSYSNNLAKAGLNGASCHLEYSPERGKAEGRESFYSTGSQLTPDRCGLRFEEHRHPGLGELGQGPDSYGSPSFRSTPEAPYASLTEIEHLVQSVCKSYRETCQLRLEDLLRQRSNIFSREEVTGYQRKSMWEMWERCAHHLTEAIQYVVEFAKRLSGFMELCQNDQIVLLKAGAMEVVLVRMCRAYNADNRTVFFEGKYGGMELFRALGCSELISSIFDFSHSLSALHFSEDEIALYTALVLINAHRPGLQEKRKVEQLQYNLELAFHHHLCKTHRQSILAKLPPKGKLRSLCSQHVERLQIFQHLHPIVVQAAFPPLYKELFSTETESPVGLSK

Row | SMILES | outcome
1 | CC(=O)[C@@]1(O)CC[C@H]2[C@@H]3CCC4=CC(=O)CC[C@]4(C)[C@H]3CC[C@@]21C | inactive
2 | Oc1ccccc1O | inactive
3 | CC(=O)O[C@]1(C(C)=O)CC[C@H]2[C@@H]3C=C(Cl)C4=CC(=O)[C@@H]5C[C@@H]5[C@]4(C)[C@H]3CC[C@@]21C | inactive
4 | Cc1cc(SC2=C(O)C[C@@](CCc3ccc(N)cc3)(C(C)C)OC2=O)c(C(C)(C)C)cc1CO | inactive
5 | NCCOCCOCCN | inactive
6 | CC(C)OC(=O)C(C)(C)Oc1ccc(C(=O)c2ccc(Cl)cc2)cc1 | inactive
7 | O=C(Oc1ccccc1)c1cccc(C(=O)Oc2ccccc2)c1 | inactive
8 | Cc1cc(Cc2ccc(N)c(C)c2)ccc1N | inactive
9 | CN(C)C(=O)NC1(c2ccccc2)CCN(CCC[C@]2(c3ccc(Cl)c(Cl)c3)CCCN(C(=O)c3ccccc3)C2)CC1 | inactive
10 | CS(=O)(=O)c1ccc([C@@H](C[C@H]2CCC(=O)C2)C(=O)Nc2cnccn2)cc1Cl | inactive
11 | CC1=C(C)S(=O)(=O)CCS1(=O)=O | inactive
12 | C=CCc1ccc(OC)c(OC)c1 | inactive
13 | CCC(C)N(C)C(=O)c1cc2ccccc2c(-c2ccccc2Cl)n1 (stereo not given) | inactive
14 | N[C@@H](Cc1c[nH]c2ccccc12)C(=O)O | inactive
15 | CSc1ccc(Oc2ccc(S(N)(=O)=O)cc2CN(C)C)cc1C | inactive
16 | CC(=O)OC1CC(C)OC(C)O1 (stereo not given) | inactive
17 | S=c1[nH]c2ccccc2s1 | inactive
18 | CCCC(=O)O | inactive
19 | Cn1cnc2c1c(=O)[nH]c(=O)n2C | inactive
20 | O=C(O)CN(CC(=O)O)CC(=O)O | inactive

Row | SMILES | outcome
21 | NC1CCCCC1 | inactive
22 | O=C(NS(=O)(=O)/C=C/c1cccs1)c1ccc(F)cc1Br | inactive
23 | CCCCCCCCCCCCCCCCO | inactive
24 | CC(N)=O | inactive
25 | C/C=C/C=C/C(=O)O | inactive
26 | CC(C)COC(=O)CCCCC(=O)OCC(C)C | inactive
27 | CCc1cc(C2=C(C(=O)O)N(c3ccccc3C(F)(F)F)S(=O)(=O)c3ccccc32)cc2c1OCO2 | inactive
28 | CC(=O)CC(c1ccccc1)c1c(O)c2ccccc2oc1=O (stereo not given) | inactive
29 | c1ccc2occc2c1 | inactive
30 | O=C(O)c1cccnc1 | inactive
31 | CC(C)c1cccc(C(C)C)c1NC(=O)NS(=O)(=O)c1cc(C(C)(C)O)co1 | inactive
32 | CCCCC(CC)CO (stereo not given) | inactive
33 | CC(COCC(C)OC(=O)c1ccccc1)OC(=O)c1ccccc1 (stereo not given) | inactive
34 | COc1ccc(C(=O)Nc2nc3ccccc3c(NCc3ccccc3)c2C#N)cc1 | inactive
35 | CC(C)NCC(O)c1ccc(O)c(O)c1 (stereo not given) | inactive
36 | Nc1nc(=S)c2[nH]cnc2[nH]1 | inactive
37 | CCN(CC)CCOc1ccc(C(=C(Cl)c2ccccc2)c2ccccc2)cc1 | inactive
38 | O=C1CCCCC1 | inactive
39 | CO[C@@H]1COCC[C@@H]1N[C@@H]1CC[C@@](C(=O)N2CCc3ncc(C(F)(F)F)cc3C2)(C(C)C)C1 | inactive
40 | Cc1cn([C@H]2C=C[C@@H](CO)O2)c(=O)[nH]c1=O | inactive
